Source: PubChem
Compounds with a hit are over-represented: about 13% of the library has one in this group of screens.
USP30 inh: inhibitors of human USP30 deubiquitinase; purified USP30, Ub-rhodamine cleavage fluorescence; hit rate 5.3% among 47,000; Ubiquitin carboxyl-terminal hydrolase 30 (Homo sapiens), Q70CQ3; inhibition, % at 25 µM
USP8 block: inhibitors of human USP8 deubiquitinase; Ubiquitin carboxyl-terminal hydrolase 8 (Homo sapiens), P40818; purified USP8, Ub-rhodamine cleavage fluorescence, 30 min; inhibition, % at 20 µM; hit rate 4.2% among 47,000
USP10 block: inhibitors of human USP10 deubiquitinase; purified USP10, Ub-rhodamine fluorescence, 60 min; hit rate 1.1% among 47,000; Ubiquitin carboxyl-terminal hydrolase 10 (Homo sapiens), Q14694; inhibition, % at 20 µM
USP28 inh: inhibitors of human USP28 deubiquitinase. purified USP28, Ub-rhodamine cleavage fluorescence, 30 min. inhibition, % at 25 µM. hit rate 3% among 47,000. Ubiquitin carboxyl-terminal hydrolase 28 (Homo sapiens), Q96RU2
USP17 block: inhibitors of human USP17 deubiquitinase; Ubiquitin carboxyl-terminal hydrolase 17-like protein 5 (Homo sapiens), A8MUK1; purified USP17, Ub-rhodamine cleavage fluorescence, 3 h; inhibition, % at 50 µM; hit rate 6.5% among 47,000
Numbers without * were called inactive; i = inactive; nt = not tested or not shown. No stated cut-off is given here; in the data, active means inhibition above about 30%; inactive means the rest.

SMILES	USP30 inh	USP8 block	USP10 block	USP28 inh	USP17 block
COc1ccc(NC(=O)CCC(=O)N(c2ccccc2)c2ccccc2)c(OC)c1	15	16	-1	1	2
Fc1ccccc1N1CCN(c2ncc3c(n2)CCN(Cc2ccccn2)C3)CC1	17	-18	-3	6	51*
CN(C)c1ccc(C2C3=C(CC(C)(C)CC3=O)Nc3ccccc3N2C(=O)Cc2ccc(Cl)cc2)cc1 (stereo not drawn)	-68	31*	-4	-12	18
COc1cc(N2CCC3(CC2)CC(N(C)Cc2cccnc2)C3)ncn1	10	-59	0	11	0
Cc1ccc(Cn2ccc3nc(N4CCN(C)CC4)ncc3c2=O)cc1	25	8	0	3	13
Brc1ccc(Sc2cnns2)cc1	28	16	6	38*	18
Cc1cc(C)c2cc(CN(CCc3ccccc3)C(=O)Nc3ccccc3)c(=O)[nH]c2c1	-36	-9	-1	-7	62*
Cc1cccc(NC(=O)COc2cccc3ccc(N4CCC(C(N)=O)CC4)nc23)c1	15	61*	11	0	33*
CCOc1ccc(NC(=O)COc2cccc(-n3cnnn3)c2)cc1	34*	10	3	55*	8
CCOC(=O)C(Cc1ccccc1)NC(=O)Cn1nnc(-c2ccccc2)n1 (stereo not drawn)	35*	-12	4	15	27
O=c1c2cc(Br)ccc2[nH]c(=S)n1Cc1cccnc1	13	88*	32*	11	nt
O=C(NC1CCCCC1)c1csc(C(=O)N2CCCC2)n1	22	1	0	14	11
CC(=O)Nc1cccc(NC(=O)COc2cccc3ccc(N4CCCC4)nc23)c1	15	6	5	15	53*
COc1ccc(OCC(=O)Nc2cc(C)c(O)c(-c3nc4ccccc4o3)c2)cc1	15	1	1	3	-3
N#Cc1ccc(C(=O)N(Cc2ccc3c(c2)OCO3)C2CCCC2)cc1	3	-330	0	10	-7
Cn1c(CNc2ccc(F)cc2)nnc1SCC(=O)Nc1cccc2ccccc12	21	12	1	29	1
COC(=O)CSc1nnc(-c2ccccc2O)n1Cc1ccccc1	20	37*	2	10	-12
Cc1ccc(Cn2c(=O)c3ccccc3n3c(CCC(=O)NCCN4CCCC4)nnc23)cc1	5	-12	-1	0	-4
COc1ccc(-c2csc(N)n2)c2ccccc12	-89	83*	-3	-11	24
CN(C(=O)C1(c2ccccc2)CC1)c1nc2c(s1)CCc1occc1-2	-38	-151	4	-4	13
COc1ccc(NC(=O)CSc2nccn2C2CCCCC2)cc1	15	-7	0	-7	-6
CCc1nc2cc(NC(=O)c3cccc(N4CCCC4=O)c3)ccc2n1C	-50	-12	0	62*	-8
O=C1c2[nH]nc(-c3ccccc3O)c2C(c2ccc(O)cc2)N1Cc1ccncc1 (stereo not drawn)	-2	20	5	-11	0
O=C(COC(=O)C1(c2ccc(Cl)cc2)CCCC1)c1ccc2c(c1)OCCO2	-21	0	4	-7	-15
COC(=O)c1ccccc1NC(=O)Cn1c(=O)n(CCCC(=O)NCc2ccco2)c(=O)c2ccccc21	80*	58*	54*	58*	76*
SMILES	USP30 inh	USP8 block	USP10 block	USP28 inh	USP17 block
O=C(NC(Cc1c[nH]c2ccccc12)c1nc2ccccc2[nH]1)c1ccccc1 (stereo not drawn)	-38	42*	-7	-2	34*
COc1ccc(COc2ccc3c(C)c(CC(=O)N4CC[C@@]5(O)CCCC[C@H]5C4)c(=O)oc3c2)cc1	52*	34*	62*	20	46*
CC(C)c1nc(N2CCCC2=O)sc1C(=O)Nc1ccc(F)cc1	-5	20	1	32*	4
CC(=O)Nc1ccc(CN2CC[C@H](c3nnc(-c4cccnc4)o3)C2)cc1	-3	-1	0	-1	-8
COc1ccc2c(c1)[nH]c1c(=O)n(Cc3ccccc3)cnc12	73*	12	21	0	71*
Cc1cnc(C2COCCN2C(=O)c2ccc3ccccc3n2)[nH]1 (stereo not drawn)	-5	-4	-1	-7	-16
Cc1ccc(CN2CCc3c(C(=O)N4CCCC4)n[nH]c3C2)s1	11	0	2	2	-6
Cc1cnc(C(=O)N2C[C@H]3C[C@H]4[C@](C2)(CN(Cc2ccc(Cl)cc2)S4(=O)=O)O3)cn1	7	-118	0	-1	-7
Cc1cccc(NC(=O)CSc2cccc(NC(=O)c3ccc(C(=O)O)cc3C(=O)O)c2)c1C	-2	-2	2	5	5
COCCn1ccc2nc(C)c(C(=O)Nc3ccc4c(c3)OCO4)cc2c1=O	-17	75*	-2	1	29
COc1ccccc1C(=O)NCc1csc(-c2ccccc2)n1	17	0	2	9	-1
COC(=O)Nc1cccn(Cc2c(Cl)cccc2Cl)c1=O	52*	93*	50*	88*	88*
Cn1cc(C(=O)N2CCCCC2c2ccc3c(=O)n(C)c(=O)n(C)c3n2)cn1 (stereo not drawn)	2	12	-3	9	17
O=C(CCCCCn1c(=O)c2sccc2n(CC(=O)c2ccc(F)cc2)c1=O)NCc1ccccc1Cl	39*	45*	15	16	19
COC[C@H]1O[C@@H](O[C@@H]2OC[C@@H]3O[C@@]4(OC(C)[C@@](O)([C@H](C)O)[C@@H]5OCO[C@H]54)O[C@H]3[C@H]2OC(=O)C(C)C)[C@@H](OC)[C@@H](O)[C@@H]1O[C@@H]1O[C@H](C)[C@H](OC)[C@H](O[C@H]2C[C@@]3(C)O[C@@]4(C[C@@H](O)[C@H](O[C@H]5C[C@@H](O)[C@H](OC(=O)c6c(C)c(Cl)c(O)c(Cl)c6OC)[C@@H](C)O5)[C@@H](C)O4)O[C@@H]3[C@@H](C)O2)[C@H]1O (stereo partly drawn)	29	5	1	1	5
CC1CCN(c2nnc(-c3nc(C4CC4)no3)c3ccccc23)CC1	57*	6	13	22	21
Cc1ccc2c(c1)N(Cc1nc(-c3ccc(F)cc3)no1)C(=O)CO2	-25	-8	-1	51*	-12
CCN1CCN(S(=O)(=O)c2c(C)nn(-c3ccc(F)cc3)c2C)CC1	21	12	0	2	13
Cc1nc(SCC(=O)Nc2cc(Cl)ccc2C)c2oc3ccccc3c2n1	53*	32*	3	20	26
Cc1sc(NC(=O)C2CCCCC2)nc1-c1ccccc1	8	-15	8	15	0
CCc1ccc(NC(=O)CSc2ccc(-c3ccncc3)nn2)cc1	-5	-1	-3	2	5
Fc1ccc(-c2cc3n(c2)CCc2cc4c(cc2-3)OCO4)cc1	-234	47*	-4	-31	-23
Cc1cccc(-c2cc(C(=O)Nc3ccccc3F)[nH]n2)c1O	58*	24	13	36*	90*
Brc1ccc(C2(c3nnc(-c4ccc5c(c4)OCCO5)o3)CCOCC2)cc1	0	12	5	13	5
COc1ccc(Cn2ccc3nc(N4CCCCC4)ncc3c2=O)cc1	28	7	6	15	71*
